Measurements reported in PubChem BioAssay AID652039 (The Scripps Research Institute Molecular Screening Center, 2013).
Screen size: about 370,000 compounds; about 3,300 (0.89%) were called active. This excerpt belongs to a sample that is enriched for actives. Unmarked numbers belong to inactive results.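 The calls were made as follows: active = activation above the mean of all tested compounds plus 3 SD, computed per campaign excluding outliers beyond control limits (cut at about 13% in these data); inactive = the rest.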

These compounds were tested against Kallikrein-7 (Homo sapiens) (UniProt P49862) (assay: activation of human kallikrein-7 proenzyme – biochemical, fluorescence intensity, primary screen (AID 652039)). Conditions: purified proKLK7, EDANS-DABCYL substrate fluorescence; at 7 µM; stronger effect = higher value; 100% is mature enzyme control, 0% vehicle.
Chain of Kallikrein-7 (Homo sapiens) (P49862 whole entry, looked up): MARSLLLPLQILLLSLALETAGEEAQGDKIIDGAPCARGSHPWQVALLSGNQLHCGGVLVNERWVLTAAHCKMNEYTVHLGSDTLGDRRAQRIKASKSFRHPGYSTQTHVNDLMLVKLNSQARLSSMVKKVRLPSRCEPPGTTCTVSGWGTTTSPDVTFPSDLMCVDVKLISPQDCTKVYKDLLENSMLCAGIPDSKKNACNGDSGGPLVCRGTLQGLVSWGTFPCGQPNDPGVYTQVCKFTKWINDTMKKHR

Row | SMILES | activation
1 | COc1ccc([C@H]2OC(=O)C[C@H]2C(=O)N2CCN(c3ccccc3F)CC2)cc1OC | -0.74%
2 | CCc1nc(Nc2ccc(NC(C)=O)cc2)c2oc3ccccc3c2n1 | 172% (active)
3 | CCCCCCc1cc2cc(-c3nnc(-c4cccc(OC)c4)o3)c(=O)oc2cc1O | -1.12%
4 | COc1cccc(/C=C/C(=O)Nc2ccc3c(c2)OCCO3)c1 | -0.23%
5 | C[C@H]1CCC/C=C/C(=O)c2c(O)cc(O)cc2CC(=O)O1 | 0.41%
6 | Cc1c(C)c2c(OCC(=O)NCCCO)cc3c(c2oc1=O)CCC(C)(C)O3 | 40.1% (active)
7 | C=CCN1C(=O)[C@@H](CC(=O)N2CCN(C(=O)OCC)CC2)[C@]2(C(=O)OCC)CCCCC/C=C/12 | 0.05%
8 | CNc1cncc(-c2cccc(C(=O)N3CCOCC3)c2)n1 | 49.4% (active)
9 | Cc1ccccc1NC(=O)Cn1c(=O)n(CC2CCCO2)c(=O)c2ccccc21 (stereo unspecified) | 0.23%
10 | COc1ccc(N2CCN(CCNS(=O)(=O)c3ccc(C(C)(C)C)cc3)CC2)cc1 | 0.49%
11 | Clc1cccc(Cl)c1OCCOCCNCc1ccccc1 | -0.51%
12 | Nc1c(-c2ccc(F)cc2)cnc2ncnn12 | 0.09%
13 | COC(=O)c1cc(N2CCNCC2)nc2ccccc12 | 78.9% (active)
14 | CC(C)CSc1nnc(-c2cccnc2)n1Cc1ccccc1 | -0.36%
15 | CC(=O)Nc1cc2ccc(OC(C)=O)cc2oc1=O | 383% (active)
16 | COC(=O)[C@]12C[C@H](CC(=O)NCc3ccccc3)C(=O)N(Cc3ccccc3)C1=C[C@H](COCc1ccccc1)O[C@@H]2C | -0.24%
17 | CCCCN(CC)CCNC(=O)CCNC(=O)Cn1ccc2ccccc2c1=O | -0.2%
18 | CC(CCN1CCC(C(O)(c2ccccc2)c2ccccc2)CC1)Oc1ccc([N+](=O)[O-])cc1Cl (stereo unspecified) | -0.54%
19 | O=C(Nc1ccccc1)N1CCN(Cc2nc3ccccc3c(=O)[nH]2)CC1 | 0.5%
20 | O=C(CSc1nc2ccccc2n1Cc1ccccc1Cl)N/N=C\c1c[nH]c2ccccc12 | 0.56%
21 | Cc1cc(=O)oc2c(C)c(OCC(=O)NCCN3CCOCC3)ccc12 | -0.44%
22 | COCc1cc(=O)oc2cc(NS(=O)(=O)c3ccc(C)cc3)ccc12 | 15.2% (active)

Row | SMILES | activation
23 | CCCOc1ccc2c3c(c(=O)oc2c1OCCC)CCC3 | -1.41%
24 | CN(C(=O)c1cc2c(=O)n3ccccc3nc2s1)C1CCCCC1 | 25.8% (active)
25 | CC(C)CNc1cccc2c1S(=O)(=O)N(Cc1cn(Cc3ccccc3C(F)(F)F)nn1)Cc1ccccc1O2 | -7.19%
26 | COc1ccc(OCC(=O)N2CCN(C(=O)c3cccs3)CC2)cc1 | 0.07%
27 | COc1ccc(-c2cn3cccnc3n2)cc1 | 73.9% (active)
28 | CCCN(CC(=O)NC(=O)NC1CCCCC1)CC(=O)Nc1cc(Cl)ccc1Cl | 24.4% (active)
29 | COC(=O)c1cccc(Cn2ccc3ccc(-c4ccc5ccn(C(=O)C6CCCCC6)c5c4)cc32)c1 | -4.23%
30 | Cc1ccc2nc(-c3ccc(CN4CCC(n5cc(-c6ccccc6)[nH]c5=O)CC4)cc3)c(-c3ccccc3)nc2c1 | -16.7%
31 | O=C(c1ccccc1)c1ccc(-c2ccccc2C(=O)NC2CCCCN(Cc3ccc(Cl)cc3)C2=O)cc1 (stereo unspecified) | -0.04%
32 | CCCc1cc(=O)oc2c(C)c(OC(C)C(=O)NCC(O)c3ccccc3)ccc12 (stereo unspecified) | -0.01%
33 | CC(=O)c1ccc(NC(=O)CSc2nc3ccccc3c(=O)n2CCCN2CCOCC2)cc1 | 0.28%
34 | CN(C(=O)c1ccccc1)c1nccnc1C#N | -0.08%
35 | CN(CCc1ccccc1)C(=O)Cn1nc(-c2ccccc2)ccc1=O | -0.3%
36 | COc1ccc2c(C(C)c3ccc(N)cc3)cn(C)c2c1 (stereo unspecified) | -0.2%
37 | Cc1ccc(-n2nc(-c3ccco3)cc2C(=O)NCc2cccnc2)cc1 | 0.09%
38 | COc1cc2c(cc1OC)CC1(CCCCC1)N=C2 | 165% (active)
39 | COc1ccc(CCNC(=O)CSc2nc3c([nH]2)c(=O)n(C)c(=O)n3C)cc1 | 0.4%
40 | O=C(c1ccncc1)N1CC[C@H]2[C@H](CCCN2Cc2ccc(F)cc2)C1 | 0.94%
41 | C=CCN1CN(S(=O)(=O)c2ccc(OC)cc2)c2nc3ccccc3nc21 | 2.35%
42 | CCCN1CCN(C(=O)Cn2ncc3ccccc32)CC1 | -0.42%
43 | C#CCN([C@H](C(=O)OC)C(C)CC)S(=O)(=O)c1ccccc1Br (stereo partly specified) | 0.19%
44 | Cc1cc(C(=O)OCC(=O)NCc2ccco2)c(C)n1-c1ccccc1 | 0.45%

Row | SMILES | activation
45 | c1ccc(-c2cn3cccnc3n2)cc1 | 32.3% (active)
46 | CCC(c1nnnn1Cc1ccco1)N(Cc1cc2cc(OC)ccc2[nH]c1=O)C1CCCCC1 (stereo unspecified) | 1.29%
47 | Cc1ccc(-c2noc(-c3ccccc3C(=O)NCC3CCCO3)n2)cc1 (stereo unspecified) | 0.54%
48 | CN(C)CCN1CCN(c2cc(-c3cccc(Cl)c3)nc3ccnn23)CC1 | 18.8% (active)
49 | Clc1ccc(-n2c(SC/C=C/c3ccccc3)nnc2-c2ccco2)cc1 | 0.14%
50 | CCN1CCN(C(=O)c2cc3cc4ccc(OC)cc4nc3s2)CC1 | 68.7% (active)
51 | Cc1oc2nc(SCC(=O)NCc3cccnc3)nc(N)c2c1C | 0.33%
52 | COCCCn1c(-c2cccs2)nc2nc3ccccc3nc21 | 22.9% (active)
53 | CC(C)(C)Nc1c(-c2cccs2)nc2ccccn12 | 27% (active)
54 | COc1ccc(N2CCN(C(=O)CSc3nnc4ncccn34)CC2)cc1 | 0.11%
55 | COc1ccc(C(=O)NCC2CCCN2S(=O)(=O)c2cccs2)cc1OC (stereo unspecified) | 0.25%
56 | O=S1(=O)c2ccc(N3CCN(Cc4ccccc4F)CC3)cc2Oc2ccccc2CN1Cc1cn(Cc2ccc(Cl)cc2)nn1 | -0.98%
57 | CCCc1cc(=O)oc2c(C)c(O)c(CN3CCCCC3)cc12 | 58.8% (active)
58 | Cc1cc(-c2nnc(SCC(=O)Nc3ccc(S(N)(=O)=O)cc3)n2N)n[nH]1 | -0.95%
59 | CC(C)Oc1cc(F)ccc1-c1cc(C(=O)Nc2cccc(Cl)c2)[nH]n1 | -0.65%
60 | CC(C)N1CCCCC(NC(=O)c2ccc3ccccc3c2)C1=O (stereo unspecified) | 0.11%
61 | COc1cccc(N2CCN(CC(=O)N(C)Cc3ccc(F)cc3)CC2)c1 | 0.13%
62 | Cn1cccc1C(=O)NC(=O)COC(=O)Cc1coc2ccc3ccccc3c12 | -3.37%
63 | COC(=O)[C@]1(C#N)CC(=O)N(CC2CCCCC2)[C@@H]1c1ccccc1 | -0.2%
64 | Cc1ccc(-n2c(SCC(=O)Nc3ccc(S(=O)(=O)Nc4nccs4)cc3)nnc2-c2ccncc2)cc1 | 0.08%
65 | Cn1nc(-c2ccc(Cl)cc2)c2cc(C(=O)NCc3ccco3)sc21 | -17.3%
66 | CCc1ccc(-c2cc(C(=O)NCc3ccco3)c3ccccc3n2)s1 | 41.4% (active)

Row | SMILES | activation
67 | CCc1cc(=O)oc2c(C)c(OCC(=O)NCCN3CCOCC3)ccc12 | 1.04%
68 | Cc1ccc(Cn2cc(COC(=O)N(C)Cc3ccccc3)nn2)cc1 | 0.39%
69 | CCOC(=O)C1=C(CC)OC(N)=C(C#N)C1c1ccc(F)cc1F (stereo unspecified) | -0.17%
70 | COc1ccc(C2CC=C(C(=O)O)C(c3ccccc3F)N2S(=O)(=O)c2ccc(C)cc2)cc1OC (stereo unspecified) | 0.12%
71 | Cc1ccc2nc3c(cc(C(=O)NCCc4ccccc4)c(=N)n3CC3CCCO3)c(=O)n2c1 (stereo unspecified) | 25.4% (active)
72 | COc1ccc(C(=O)COC(=O)c2ccc3ccccc3n2)cc1 | 0.19%
73 | Cc1cc(=O)[nH]c(SCC(=O)Nc2ccc(Cl)cc2C)n1 | -0.02%
74 | COc1ccc(N2CCN(CCNS(=O)(=O)c3ccc([N+](=O)[O-])cc3)CC2)cc1 | -0.14%
75 | CCC(=O)Nc1ccc2c(c1)C(=O)N(C)[C@@H]1CC[C@@H](CC(=O)NCCc3ccccc3)O[C@H]1CO2 | -0.14%
76 | Clc1ccc(-n2c(COc3ccccc3)nnc2SCc2nc3ccccc3[nH]2)cc1 | 0.33%
77 | CCN1CCN(C(=O)CN(C)S(=O)(=O)c2ccc(OC)cc2)CC1 | -0.44%
78 | O=C(NCCCN1CCCC1=O)c1ccc(S(=O)(=O)Nc2ccccc2)cc1 | -0.77%
79 | CC(NCc1ccco1)C(=O)N1CCCCC1 (stereo unspecified) | 0.56%
80 | Cc1nc2ccc(C(=O)N3CCN(C(=O)C(C)(C)C)CC3)cc2n1C1CCCC1 | -0.33%
81 | C=CCN1[C@@H](Cc2ccccc2)COc2cccc(N3CCSCC3)c2S1(=O)=O | 0.85%
82 | O=C(CSc1nc2ccccc2s1)NN=Cc1ccc(O)cc1O | -0.66%
83 | CCc1nn(CC(=O)N2CCN(CC)CC2)c(=O)c2cccn12 | -0.55%
84 | Cc1cc(NS(=O)(=O)c2ccc(NC(=O)CSc3nnc(SCc4ccc(F)cc4)s3)cc2)nc(C)n1 | -0.24%
85 | CCOc1cc(C2C(C(=O)OC)=CN(C3CCCC3)C=C2C(=O)OC)cc(Br)c1O | -0.82%
86 | C=CCN1C(=O)[C@@H](CC(=O)NCC2CCCCC2)[C@]2(C(=O)OC)CCCCC=C12 | 0.16%
